NR2F2 inh = NR2F2 (human) inhibition, primary screen | 370,000 compounds, 0.7% hits | AID 686940 | inhibition, % at 8.6 µM | HEK293T NGFI-A luciferase reporter, luminescence;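 active means inhibition above a per-plate cutoff, mean inhibition of test wells between control levels plus 3 SD, cut at about 38% in these data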;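 further: cells cotransfected with COUP-TFII expression vector driving the NGFI-A reporter; 0% = median of COUP-TF2 test wells and 100% = reporter-only cells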
NR5A2 inv ag = suppresses constitutive activity of human LRH-1 | AID 602396 | HEK293T StAR-luciferase reporter, LRH-1 transfected, 24 h | 360,000 compounds, 0.13% hits | inhibition, % at 3.6 µM | O00482;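 active means inhibition above the mean inhibition of all tested compounds plus 3 SD, cut at about 73% in these data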;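 further: 0% = DMSO wells and 100% = reporter-only cells lacking LRH-1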
SRC1 inh = inhibitors of human steroid receptor coactivator 1 (SRC1); inhibition, % at 3.6 µM; HEK293 GAL4-SRC1 luciferase reporter, luminescence; 360,000 compounds, 0.12% hits; Q15788;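 active means inhibition above the campaign mean plus 3 SD, with each screening campaign given its own cutoff, cut at about 60% in these data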;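 further: 0% = DMSO treated cells and 100% = gossypol at 36 µM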
SRC3 inh = inhibits human SRC3 coactivator | Q9Y6Q9 | HEK293 GAL4-SRC3 luciferase reporter, luminescence | inhibition, % at 3.6 µM | 360,000 compounds, 0.17% hits | AID 588352;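 active means inhibition above a per-campaign cutoff, the mean of all compounds plus 3 SD, cut at about 60% in these data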;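 further: 0% = DMSO-treated cells and 100% = gossypol-treated cells at 36 µM; higher means less SRC3-driven luciferase light from the GAL4 reporter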
NCOA2 inhibitor = inhibits human steroid receptor coactivator 2 | Q15596 | HEK293 GAL4-SRC2 luciferase reporter, luminescence | inhibition, % at 9 µM | 370,000 compounds, 0.17% hits;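 active means inhibition above the mean inhibition of all tested compounds plus 3 SD, set per campaign, cut at about 52% in these data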;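 further: 0% = DMSO treated cells and 100% = cells given Gossypol at 36 µM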
Target sequence (Q15596 whole entry, looked up, the tested form may be a part): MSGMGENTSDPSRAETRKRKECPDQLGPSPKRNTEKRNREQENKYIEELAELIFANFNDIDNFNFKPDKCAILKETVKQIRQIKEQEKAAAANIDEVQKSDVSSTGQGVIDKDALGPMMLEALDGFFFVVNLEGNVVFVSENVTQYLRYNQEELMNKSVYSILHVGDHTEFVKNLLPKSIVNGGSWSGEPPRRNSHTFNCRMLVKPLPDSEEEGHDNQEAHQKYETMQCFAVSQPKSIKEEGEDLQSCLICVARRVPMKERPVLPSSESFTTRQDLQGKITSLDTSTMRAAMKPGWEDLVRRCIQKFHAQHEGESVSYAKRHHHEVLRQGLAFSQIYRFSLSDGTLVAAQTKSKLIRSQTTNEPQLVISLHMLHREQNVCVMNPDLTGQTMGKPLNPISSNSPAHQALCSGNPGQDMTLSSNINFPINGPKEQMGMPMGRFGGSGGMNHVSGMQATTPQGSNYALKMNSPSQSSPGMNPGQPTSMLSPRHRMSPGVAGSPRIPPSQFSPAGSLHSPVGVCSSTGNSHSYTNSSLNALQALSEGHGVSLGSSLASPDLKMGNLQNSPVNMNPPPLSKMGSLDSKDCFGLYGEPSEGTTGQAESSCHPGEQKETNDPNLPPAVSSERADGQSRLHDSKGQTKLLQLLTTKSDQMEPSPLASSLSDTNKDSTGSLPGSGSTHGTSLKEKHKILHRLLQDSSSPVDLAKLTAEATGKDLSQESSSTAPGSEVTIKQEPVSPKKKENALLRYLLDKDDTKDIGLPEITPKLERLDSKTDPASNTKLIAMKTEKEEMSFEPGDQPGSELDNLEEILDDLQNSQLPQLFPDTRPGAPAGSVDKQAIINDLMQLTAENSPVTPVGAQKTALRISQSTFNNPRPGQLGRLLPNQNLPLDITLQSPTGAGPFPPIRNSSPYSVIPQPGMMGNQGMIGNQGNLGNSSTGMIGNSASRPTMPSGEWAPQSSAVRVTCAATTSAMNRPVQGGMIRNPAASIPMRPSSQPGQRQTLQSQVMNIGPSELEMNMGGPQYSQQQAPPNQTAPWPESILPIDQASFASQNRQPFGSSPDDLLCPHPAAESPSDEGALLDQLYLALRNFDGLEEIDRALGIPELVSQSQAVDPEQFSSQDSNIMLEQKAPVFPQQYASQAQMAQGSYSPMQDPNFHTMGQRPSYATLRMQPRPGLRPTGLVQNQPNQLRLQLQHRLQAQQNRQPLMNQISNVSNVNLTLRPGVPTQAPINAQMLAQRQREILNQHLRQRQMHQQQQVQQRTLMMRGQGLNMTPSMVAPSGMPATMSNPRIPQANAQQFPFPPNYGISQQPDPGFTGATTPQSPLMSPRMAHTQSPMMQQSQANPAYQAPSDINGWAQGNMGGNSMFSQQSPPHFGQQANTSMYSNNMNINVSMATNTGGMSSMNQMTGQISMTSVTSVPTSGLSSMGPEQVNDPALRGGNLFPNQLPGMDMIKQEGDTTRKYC
Gli-Sufu antag = blocks Gli-Sufu signaling in a luciferase reporter; Sufu-KO-LIGHT fibroblasts, Gli luciferase reporter luminescence; inhibition, % at 5 µM; 340,000 compounds, 0.74% hits;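 active means inhibition above about 55%, limit read from the data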;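 further: 0% = DMSO-treated cells and 100% = wells with medium but no cells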
Gal4-VP16 ctr = counter-screen for COUP-TFII antagonists: inhibitors of VP16; shares compounds with NR2F2 inh; HEK293 Gal4-VP16 luciferase reporter, luminescence; inhibition, % at 8.5 µM; 2,500 compounds, 25% hits; in the data active means inhibition above about 13%
NR2F2 inh conf = COUP-TFII (NR2F2) inhibition, confirmation assay; shares compounds with NR2F2 inh; HEK293 NGFI-A luciferase reporter, luminescence; inhibition, % at 8.5 µM; 2,500 compounds, 45% hits; AID 687008;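 active means mean inhibition over three repeats above a set limit taken from the earlier primary screen, cut at about 38% in these data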;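 further: 100% = cells given the luciferase reporter alone without the COUP-TF2 vector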
Active calls of the source: *; nt = no result given; ! = repeats disagree. Rows were chosen to be rich in hits. Some 1.3% of all compounds tested hit in one or more screens of this group.

SMILES	NR2F2 inh	NR5A2 inv ag	SRC1 inh	SRC3 inh	NCOA2 inhibitor	Gli-Sufu antag	Gal4-VP16 ctr	NR2F2 inh conf
C=C(CC1CC(O)[C@]2(C)OC3CC4OC5C[C@]6(C)O[C@]7(C)CCC8OC9C[C@]%10(C)OC%11C(C)=CC(=O)OC%11CC%10OC9C[C@@H](C)C8OC7CC6O[C@]5(C)C/C=C\C4OC3CC2O1)C(=O)O (some centres not stated)	-10.3	10.0	-1.4	14.4	-1.8	-5.7	nt	nt
COC(=O)C1(F)C(=O)NC(=O)NC1O (configuration not stated)	0.7	-2.2	nt	nt	11.3	nt	nt	nt
CN(c1ccc(OCC(=O)N2CCN(C/C=C/c3ccccc3)CC2)cc1)S(=O)(=O)c1cccs1	38.2*	9.7	6.9	21.2	-5.9	13.5	7.4	37.6*
CCC(C)(O)C(=O)OC1C(=O)OC2CC3C(C)=CC(O)C(O)C3(C)C3C4(O)OCC23C1C(C)C4O (configuration not stated)	75.1*	96.6*	53.0	70.5*	29.3	nt	9.6	61.5*
O=C(Nc1ccc(OC(=O)N2CCCCC2)cc1)N1CCOCC1	77.8*	56.1	44.0	48.0	83.9*	16.2	29.1*	18.7
CN1CC[C@@H]2CN[C@H](c3ccccc3)C[C@@H]21	-2.1	nt	nt	nt	1.2	nt	nt	nt
O=[N+]([O-])c1ccccc1-c1cc(-c2ccccc2)cc(-c2ccccc2)[n+]1Cc1ccccc1Cl	56.5*	nt	nt	nt	-22.6	37.6	13.7*	43.8*
CCOC(=O)[C@]12Cc3ccc(C)cc3[C@H]1N(C1CCCCC1)C(=O)c1cc(OC)ccc12	52.1*	61.7	nt	nt	-2.4	nt	22.6*	35.1
C[C@@H]1O[C@@H](O[C@H]2C[C@@H](O)[C@]3(CO)[C@@H]4C(CC[C@]3(O)C2)[C@@]2(O)CC[C@H](C3COC(=O)C3)[C@@]2(C)C[C@H]4O)[C@H](O)[C@H](O)[C@H]1O (some centres not stated)	63.9*	98.7*	49.3	67.3*	3.3	-3.1	13.6*	57.7*
O=C(NCCN1CCC2(CC1)C(=O)NCN2c1ccccc1)c1cc(C(F)(F)F)ccc1C(F)(F)F	-3.7	nt	nt	nt	-5.4	nt	nt	nt
O=C1C(=O)c2ccccc2-c2ccccc21	109.2*	103.2*	94.8*	95.2*	95.0*	21.6	95.7*	109.9*
CC(N)C(=O)NC1C2C(=C(O)CC(O)C2O)C(=O)OC1(C)C(Cl)Cl (configuration not stated)	76.4*	96.8*	93.3*	91.0*	64.5*	75.8*	9.6	57.0*
CNC(=O)Nc1ccc(C(=O)N/N=C\C23CC[C@@H](O)CC2(O)CC[C@@H]2[C@@H]3CCC3(C)C(C4=CC(=O)OC4)CCC23O)cc1 (some centres not stated)	0.9	-12.1	-14.6	9.4	-21.2	9.2	nt	nt
Cc1ccc(Cn2nc(C(=O)Nc3ccc(Br)cc3)cc2C)cc1	53.5*	14.3	-41.4	-39.2	-36.6	-3.8	-143.3	19.4
COc1ccc(C(c2nnnn2-c2ccc(OC)cc2)N2CCC(n3c(=O)[nH]c4ccccc43)CC2)cc1 (configuration not stated)	5.4	12.5	23.8	16.6	10.0	nt	nt	nt
CN1CCN(c2ccc(S(C)(=O)=O)cc2[N+](=O)[O-])CC1	-0.6	-10.4	-19.1	7.5	6.2	1.0	nt	nt
C[C@@H]1O[C@@H](O[C@@H]2C=C3CCC4C(CC[C@]5(C)[C@@H](c6ccc(=O)oc6)CC[C@]45O)[C@@]3(C)CC2)[C@H](O)[C@H](O)[C@H]1O (some centres not stated)	81.3*	102.9*	90.3*	92.5*	71.2*	1.4	56.4*	82.3*
COP(=O)(OC)OC=C(Cl)Cl	9.4	nt	nt	nt	-0.6	nt	nt	nt
CC(C)OC(=O)C1C(c2ccc(I)cc2)CC2CCC1N2C (configuration not stated)	-1.9	nt	nt	nt	21.4	nt	nt	nt
Cc1ccc2nc(-c3ccc(CN4CCC(n5nnc6ccccc65)CC4)cc3)c(-c3ccccc3)nc2c1	45.3*	nt	nt	nt	19.0	nt	-2.6	10.2
C[C@H]1CC[C@@H]2[C@@H](C)[C@H]3[C@H](C[C@H]4[C@@H]5CC=C6C[C@@H](O[C@@H]7O[C@H](CO)[C@H](O)[C@H](O[C@@H]8O[C@H](CO)[C@@H](O)[C@H](O)[C@H]8O)[C@H]7O[C@@H]7O[C@@H](C)[C@H](O)[C@@H](O)[C@H]7O)CC[C@]6(C)[C@H]5CC[C@]34C)N2C1	-4.2	-0.4	8.1	-11.3	0.1	-8.8	nt	nt
COc1ccc2c(c1OC)CN1CCc3cc4c(cc3[C@H]1C2)OCO4	nt	-10.4	5.7	1.9	nt	39.7	nt	nt
CN1C2CCC1C(C(=O)Oc1ccccc1)C(c1ccc(Cl)cc1)C2 (configuration not stated)	0.9	nt	nt	nt	-31.9	nt	nt	nt
CN1/C(=C\C=C2C(=O)NC(=O)NC2=O)C(C)(C)c2ccccc21	-3.7	-12.5	-6.6	-28.1	-28.5	2.7	nt	nt
CN1CCN(c2ccc([N+](=O)[O-])c3no[n+]([O-])c23)CC1	98.0*	93.5*	95.9*	93.9*	93.7*	65.5*	96.0*	108.9*
SMILES	NR2F2 inh	NR5A2 inv ag	SRC1 inh	SRC3 inh	NCOA2 inhibitor	Gli-Sufu antag	Gal4-VP16 ctr	NR2F2 inh conf
CCOC(=O)[C@]12Cc3ccc(C)cc3[C@H]1N(C1CCCCC1)C(=O)c1ccccc12	50.3*	51.9	nt	nt	-3.4	nt	17.5*	29.7
COc1ccc(-n2nnnc2C(CCc2ccccc2)N2CCC(n3c(=O)[nH]c4ccccc43)CC2)cc1 (configuration not stated)	39.2*	41.4	40.6	52.9	-3.0	nt	0.8	22.5
CC12CC[C@H]3[C@@H](CCC4(O)C[C@H](O)CCC34/C=N/NC(=O)c3ccc(O)cc3)C1(O)CCC2C1=CC(=O)OC1 (some centres not stated)	-1.6	-37.4	-58.8	6.5	2.5	-0.6	nt	nt
CC1CC(C)(O)CC(C(O)CC2CC(=O)NC(=O)C2)C1=O (configuration not stated)	87.4*	98.5*	94.4*	92.8*	72.3*	83.8*	5.4	75.2*
CC(C)C[C@H]1N=C(c2ccccc2)c2ccccc2N(CC(=O)NC(C)(C)C)C1=O	-11.2	nt	nt	nt	8.0	nt	nt	nt
CC(=O)OC1CC(OC2C(O)CC(OC3C(O)CC(OC4CCC5(C)C(CCC6C5CC(O)C5(C)C(C7=CC(=O)OC7)CCC65O)C4)OC3C)OC2C)OC(C)C1OC1OC(CO)C(O)C(O)C1O (configuration not stated)	78.7*	102.6*	87.0*	90.2*	61.2*	-8.6	51.6*	76.3*
CC1=CC2OC3CC4OC(=O)C=CC=CC(C(C)O)OCC(O)C5(C)OC5C(=O)OCC2(CC1O)C4(C)C31CO1 (configuration not stated)	91.7*	97.8*	95.9*	92.6*	64.7*	88.3*	18.7*	89.3*
COC(=O)C1CC(OC(C)=O)C(=O)[C@H]2C1(C)CC[C@H]1C(=O)OC(c3ccoc3)CC12C (some centres not stated)	-1.3	nt	nt	nt	-5.7	nt	nt	nt
CCC(=NCCc1c[nH]c2ccccc12)c1c(O)n(C)c(=O)n(C)c1=O	47.4*	17.8	13.5	9.7	12.2	32.9	-1.1	19.6

Screening data from PubChem BioAssay.
